Experimental data taken from the supplement of paper PMC10849652.
About 7,900 targets were measured; listed, in parts, are those with a hit and a random draw of the rest. About 0.6% of all pairs of compound and target were hits. Unmarked numbers belong to inactive results.

What was measured:
Test in all cases: log2 fold change, soluble protein after heating vs DMSO (PISA); higher = thermal stabilisation; K562 cells, 10 uM, 30 min; active = over 0.2 and 3.5 SD of the protein, either way, in both replicates (recomputed)
[1] = compound: COC1=CC=C(C=C1)CN2C=CC3=C2C=C(C=C3)C(=O)NO
Method in brief: (§1)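 Values are thermal stability changes relative to control samples and are taken from duplicates. They are stated as log2 fold changes. Before quantification by TMTpro 16plex LC-MS/MS with equalised channel sums, K562 cells at 2×10^6 cells/mL were treated with 10 μM compound for 30 min, heated in aliquots for 3 min across 48°C-58°C, pooled, extracted in PBS with 0.5% NP-40 at 4°C, and centrifuged at 21,000xg for 90 min to give the soluble supernatant.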

filanesib = compound: CON(C)C(=O)N1N=C(c2cc(F)ccc2F)S[C@@]1(CCCN)c1ccccc1 [filanesib]
Method in brief: as §1

zotarolimus = compound: CO[C@H]1C[C@@H]2CC[C@@H](C)[C@@](O)(O2)C(=O)C(=O)N2CCCC[C@H]2C(=O)O[C@H]([C@H](C)C[C@@H]2CC[C@H](n3cnnn3)[C@H](OC)C2)CC(=O)[C@H](C)/C=C(\C)[C@@H](O)[C@@H](OC)C(=O)[C@H](C)C[C@H](C)/C=C/C=C/C=C/1C [zotarolimus]
Method in brief: as §1

idasanutlin = compound: COc1cc(C(=O)O)ccc1NC(=O)[C@@H]1N[C@@H](CC(C)(C)C)[C@](C#N)(c2ccc(Cl)cc2F)[C@H]1c1cccc(Cl)c1F [idasanutlin]
Method in brief: as §1

alisertib = compound: COc1cc(Nc2ncc3c(n2)-c2ccc(Cl)cc2C(c2c(F)cccc2OC)=NC3)ccc1C(=O)O [alisertib]
Method in brief: as §1

[2] = compound: COc1cc2nc(-c3cc(F)ccc3O)nc(N[C@@H]3CNC[C@H]3C(C)(C)O)c2cc1OC
Method in brief: as §1

gefitinib = compound: COc1cc2ncnc(Nc3ccc(F)c(Cl)c3)c2cc1OCCCN1CCOCC1 [gefitinib]
Method in brief: as §1

[3] = compound: COc1cccc2cc(-c3nc([C@H]4CC[C@H](C(=O)O)CC4)n4ncnc(N)c34)[nH]c12
Method in brief: as §1

lapatinib = compound: CS(=O)(=O)CCNCc1ccc(-c2ccc3ncnc(Nc4ccc(OCc5cccc(F)c5)c(Cl)c4)c3c2)o1 [lapatinib]
Method in brief: as §1

pictilisib = compound: CS(=O)(=O)N1CCN(Cc2cc3nc(-c4cccc5[nH]ncc45)nc(N4CCOCC4)c3s2)CC1 [pictilisib]
Method in brief: as §1

[4] = compound: CS(=O)(=O)c1ccc(-c2cnc(N)c(C(=O)Nc3ccccc3)n2)cc1
Method in brief: as §1

crizotinib = compound: C[C@@H](Oc1cc(-c2cnn(C3CCNCC3)c2)cnc1N)c1c(Cl)ccc(F)c1Cl [crizotinib]
Method in brief: as §1

[5] = compound: C[C@@H]1COCCN1C2=NC(=NC(=C2)C3(CC3)S(=O)(=O)C)C4=C5C=CNC5=CC=C4
Method in brief: as §1

[6] = compound: C[C@H](C1=CC=C(C=C1)C(=O)NC2=C3C=CNC3=NC=C2)N
Method in brief: as §1

duvelisib = compound: C[C@H](Nc1ncnc2nc[nH]c12)c1cc2cccc(Cl)c2c(=O)n1-c1ccccc1 [duvelisib]
Method in brief: as §1

gandotinib = compound: Cc1cc(Nc2cc(CN3CCOCC3)c3nc(C)c(Cc4ccc(Cl)cc4F)n3n2)n[nH]1 [gandotinib]
Method in brief: as §1

tozasertib = compound: Cc1cc(Nc2cc(N3CCN(C)CC3)nc(Sc3ccc(NC(=O)C4CC4)cc3)n2)n[nH]1 [tozasertib]
Method in brief: as §1

[7] = compound: Cc1cc(SCc2sc(-c3ccc(C(F)(F)F)cc3)nc2C)ccc1OCC(=O)O
Method in brief: as §1

doramapimod = compound: Cc1ccc(-n2nc(C(C)(C)C)cc2NC(=O)Nc2ccc(OCCN3CCOCC3)c3ccccc23)cc1 [doramapimod]
Method in brief: as §1

ispinesib = compound: Cc1ccc(C(=O)N(CCCN)[C@@H](c2nc3cc(Cl)ccc3c(=O)n2Cc2ccccc2)C(C)C)cc1 [ispinesib]
Method in brief: as §1

Sequence of UniProt Q9NQW7 (Q9NQW7 whole entry, looked up): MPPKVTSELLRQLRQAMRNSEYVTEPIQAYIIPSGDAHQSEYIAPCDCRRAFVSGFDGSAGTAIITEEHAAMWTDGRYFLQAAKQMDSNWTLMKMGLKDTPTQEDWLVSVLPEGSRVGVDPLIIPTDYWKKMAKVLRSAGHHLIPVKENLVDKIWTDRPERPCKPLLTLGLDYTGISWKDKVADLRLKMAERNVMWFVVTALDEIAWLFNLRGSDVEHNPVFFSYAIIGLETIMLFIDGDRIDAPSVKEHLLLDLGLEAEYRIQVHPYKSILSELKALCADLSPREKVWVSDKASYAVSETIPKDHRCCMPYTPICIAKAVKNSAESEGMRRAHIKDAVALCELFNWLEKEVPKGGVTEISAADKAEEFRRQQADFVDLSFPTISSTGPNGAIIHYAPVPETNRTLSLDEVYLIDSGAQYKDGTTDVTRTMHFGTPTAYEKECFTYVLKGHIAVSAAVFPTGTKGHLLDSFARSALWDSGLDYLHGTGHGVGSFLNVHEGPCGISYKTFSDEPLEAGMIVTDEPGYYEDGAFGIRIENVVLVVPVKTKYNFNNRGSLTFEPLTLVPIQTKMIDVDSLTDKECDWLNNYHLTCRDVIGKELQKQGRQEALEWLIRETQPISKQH
Sequence of UniProt Q5T3F8 (Q5T3F8 whole entry, looked up): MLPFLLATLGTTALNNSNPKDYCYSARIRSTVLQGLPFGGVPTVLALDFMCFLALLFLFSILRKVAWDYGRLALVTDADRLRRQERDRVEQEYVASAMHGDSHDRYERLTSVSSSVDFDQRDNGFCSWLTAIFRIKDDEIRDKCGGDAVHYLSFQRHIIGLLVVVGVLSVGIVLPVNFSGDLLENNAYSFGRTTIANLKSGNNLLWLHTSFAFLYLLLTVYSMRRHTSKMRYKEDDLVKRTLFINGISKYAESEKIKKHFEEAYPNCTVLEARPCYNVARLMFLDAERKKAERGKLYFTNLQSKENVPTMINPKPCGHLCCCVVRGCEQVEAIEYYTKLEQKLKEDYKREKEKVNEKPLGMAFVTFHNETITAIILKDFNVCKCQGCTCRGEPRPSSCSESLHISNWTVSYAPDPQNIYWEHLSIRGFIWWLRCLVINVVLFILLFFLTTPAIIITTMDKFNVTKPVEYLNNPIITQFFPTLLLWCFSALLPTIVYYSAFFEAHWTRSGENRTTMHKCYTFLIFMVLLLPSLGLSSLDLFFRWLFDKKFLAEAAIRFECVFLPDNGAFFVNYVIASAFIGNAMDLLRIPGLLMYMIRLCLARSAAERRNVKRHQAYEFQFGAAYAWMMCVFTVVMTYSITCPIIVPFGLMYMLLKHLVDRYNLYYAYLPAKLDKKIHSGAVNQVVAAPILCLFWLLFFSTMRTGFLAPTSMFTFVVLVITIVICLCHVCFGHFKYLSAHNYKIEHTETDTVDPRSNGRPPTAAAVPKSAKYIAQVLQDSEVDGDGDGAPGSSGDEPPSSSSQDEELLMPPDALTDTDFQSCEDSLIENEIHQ
Sequence of UniProt P28908 (P28908 whole entry, looked up): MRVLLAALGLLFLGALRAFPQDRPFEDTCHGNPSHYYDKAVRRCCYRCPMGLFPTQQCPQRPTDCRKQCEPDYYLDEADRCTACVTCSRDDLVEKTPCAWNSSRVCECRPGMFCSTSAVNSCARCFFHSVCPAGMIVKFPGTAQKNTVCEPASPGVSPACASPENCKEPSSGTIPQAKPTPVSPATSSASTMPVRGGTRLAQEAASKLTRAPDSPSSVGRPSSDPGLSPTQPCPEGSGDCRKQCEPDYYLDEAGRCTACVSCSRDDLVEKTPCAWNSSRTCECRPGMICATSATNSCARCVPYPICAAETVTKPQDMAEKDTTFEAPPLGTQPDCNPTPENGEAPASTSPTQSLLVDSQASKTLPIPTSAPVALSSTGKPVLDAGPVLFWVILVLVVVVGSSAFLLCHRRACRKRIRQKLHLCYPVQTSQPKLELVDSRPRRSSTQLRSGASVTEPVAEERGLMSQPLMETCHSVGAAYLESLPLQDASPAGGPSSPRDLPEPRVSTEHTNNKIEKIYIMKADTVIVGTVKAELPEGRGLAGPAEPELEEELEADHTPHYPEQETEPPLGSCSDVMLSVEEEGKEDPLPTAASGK
Sequence of UniProt Q9Y4E8 (Q9Y4E8 whole entry, looked up): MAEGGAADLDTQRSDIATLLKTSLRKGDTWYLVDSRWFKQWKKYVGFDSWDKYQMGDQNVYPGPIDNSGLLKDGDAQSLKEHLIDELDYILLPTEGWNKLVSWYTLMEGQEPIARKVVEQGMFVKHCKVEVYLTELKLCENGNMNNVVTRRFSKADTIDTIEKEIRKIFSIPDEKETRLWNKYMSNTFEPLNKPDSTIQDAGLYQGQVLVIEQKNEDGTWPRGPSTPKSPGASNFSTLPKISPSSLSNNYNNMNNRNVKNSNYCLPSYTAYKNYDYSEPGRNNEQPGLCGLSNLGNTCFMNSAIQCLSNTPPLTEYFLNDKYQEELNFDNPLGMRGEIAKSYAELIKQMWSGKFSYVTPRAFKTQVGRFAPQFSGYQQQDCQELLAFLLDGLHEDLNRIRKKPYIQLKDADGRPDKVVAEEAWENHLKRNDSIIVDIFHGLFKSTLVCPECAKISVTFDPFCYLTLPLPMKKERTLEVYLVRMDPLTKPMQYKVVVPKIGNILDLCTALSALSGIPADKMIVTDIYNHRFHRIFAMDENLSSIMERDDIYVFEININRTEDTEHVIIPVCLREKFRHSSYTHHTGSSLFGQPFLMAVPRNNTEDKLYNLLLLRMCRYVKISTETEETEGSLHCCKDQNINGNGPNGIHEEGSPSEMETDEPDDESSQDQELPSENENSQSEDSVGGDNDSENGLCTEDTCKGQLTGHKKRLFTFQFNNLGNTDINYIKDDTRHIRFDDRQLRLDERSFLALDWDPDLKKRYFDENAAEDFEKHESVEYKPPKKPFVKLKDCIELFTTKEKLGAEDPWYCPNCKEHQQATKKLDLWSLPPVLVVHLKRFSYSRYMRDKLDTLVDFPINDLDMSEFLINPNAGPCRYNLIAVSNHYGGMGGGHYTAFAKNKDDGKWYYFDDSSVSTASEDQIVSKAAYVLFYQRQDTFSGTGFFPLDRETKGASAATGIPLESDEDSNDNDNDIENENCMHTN
Sequence of UniProt O00258 (O00258 whole entry, looked up): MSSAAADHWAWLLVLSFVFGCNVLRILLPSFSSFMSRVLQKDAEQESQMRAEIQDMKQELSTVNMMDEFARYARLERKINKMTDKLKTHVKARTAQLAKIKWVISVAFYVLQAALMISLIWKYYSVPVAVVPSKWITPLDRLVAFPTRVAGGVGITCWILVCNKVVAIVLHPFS
Sequence of UniProt Q16881 (Q16881 whole entry, looked up): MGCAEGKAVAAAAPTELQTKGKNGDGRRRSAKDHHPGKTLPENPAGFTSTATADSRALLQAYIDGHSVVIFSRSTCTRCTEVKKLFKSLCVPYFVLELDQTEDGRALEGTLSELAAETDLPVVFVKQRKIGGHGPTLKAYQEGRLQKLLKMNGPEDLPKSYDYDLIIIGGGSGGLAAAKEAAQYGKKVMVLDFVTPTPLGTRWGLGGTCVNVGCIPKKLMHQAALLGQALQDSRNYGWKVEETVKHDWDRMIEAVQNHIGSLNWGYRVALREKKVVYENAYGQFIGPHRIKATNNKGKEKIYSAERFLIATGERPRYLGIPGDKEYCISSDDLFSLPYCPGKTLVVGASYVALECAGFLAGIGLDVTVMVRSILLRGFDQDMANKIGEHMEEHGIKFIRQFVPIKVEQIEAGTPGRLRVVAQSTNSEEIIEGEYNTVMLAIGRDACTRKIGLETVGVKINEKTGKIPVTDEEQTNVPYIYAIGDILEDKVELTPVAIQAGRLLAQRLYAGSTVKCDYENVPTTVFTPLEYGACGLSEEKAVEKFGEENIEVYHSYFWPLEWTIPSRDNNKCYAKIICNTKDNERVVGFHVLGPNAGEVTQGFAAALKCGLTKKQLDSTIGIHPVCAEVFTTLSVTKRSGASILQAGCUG
Sequence of UniProt Q14157 (Q14157 whole entry, looked up): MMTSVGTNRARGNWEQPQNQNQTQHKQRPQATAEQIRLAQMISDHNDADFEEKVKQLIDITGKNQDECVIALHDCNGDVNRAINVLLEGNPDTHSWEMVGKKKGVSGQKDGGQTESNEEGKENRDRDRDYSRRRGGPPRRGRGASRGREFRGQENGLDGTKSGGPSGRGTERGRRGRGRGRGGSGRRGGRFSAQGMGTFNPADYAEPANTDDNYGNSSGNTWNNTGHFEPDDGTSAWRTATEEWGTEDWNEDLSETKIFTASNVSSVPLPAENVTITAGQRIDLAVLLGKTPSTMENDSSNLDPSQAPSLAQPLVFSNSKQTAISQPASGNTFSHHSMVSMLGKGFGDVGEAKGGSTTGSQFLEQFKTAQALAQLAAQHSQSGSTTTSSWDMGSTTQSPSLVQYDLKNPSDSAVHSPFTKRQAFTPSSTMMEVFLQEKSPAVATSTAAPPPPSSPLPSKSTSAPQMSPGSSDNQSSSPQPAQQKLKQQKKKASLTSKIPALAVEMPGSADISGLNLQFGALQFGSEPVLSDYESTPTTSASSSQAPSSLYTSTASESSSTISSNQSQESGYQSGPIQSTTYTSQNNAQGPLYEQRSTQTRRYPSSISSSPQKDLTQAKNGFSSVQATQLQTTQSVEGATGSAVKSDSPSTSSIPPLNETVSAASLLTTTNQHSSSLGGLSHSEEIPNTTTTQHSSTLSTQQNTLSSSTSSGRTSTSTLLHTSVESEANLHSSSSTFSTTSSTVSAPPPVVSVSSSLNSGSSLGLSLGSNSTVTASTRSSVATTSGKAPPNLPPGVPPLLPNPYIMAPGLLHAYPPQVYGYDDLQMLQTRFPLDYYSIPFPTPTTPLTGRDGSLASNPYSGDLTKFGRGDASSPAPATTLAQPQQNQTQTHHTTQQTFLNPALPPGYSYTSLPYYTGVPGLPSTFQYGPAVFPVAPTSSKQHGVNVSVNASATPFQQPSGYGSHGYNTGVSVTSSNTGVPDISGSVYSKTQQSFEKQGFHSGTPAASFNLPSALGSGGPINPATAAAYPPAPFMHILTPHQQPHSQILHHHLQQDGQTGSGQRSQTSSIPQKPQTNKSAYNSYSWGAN

Row | Target | log2 fold change [1] | log2 fold change (filanesib) | log2 fold change (zotarolimus) | log2 fold change (idasanutlin) | log2 fold change (alisertib) | log2 fold change [2] | log2 fold change (gefitinib) | log2 fold change [3] | log2 fold change (lapatinib) | log2 fold change (pictilisib) | log2 fold change [4] | log2 fold change (crizotinib) | log2 fold change [5] | log2 fold change [6] | log2 fold change (duvelisib) | log2 fold change (gandotinib) | log2 fold change (tozasertib) | log2 fold change [7] | log2 fold change (doramapimod) | log2 fold change (ispinesib)
1 | TXNRD1 (UniProt Q16881) | 0.018 | -0.101 | 0.006 | -0.144 | -0.012 | -0.023 | 0.026 | 0.052 | -0.055 | 0.062 | 0.075 | -0.043 | 0.079 | -0.053 | 0.047 | -0.045 | -0.036 | -0.007 | -0.028 | -0.009
2 | USP15 (UniProt Q9Y4E8) | 0.027 | -0.004 | 0.051 | -0.018 | -0.043 | 0.016 | 0.028 | -0.05 | -0.021 | -0.027 | 0.04 | -0.041 | 0.05 | -0.009 | 0.01 | -0.043 | 0.056 | 0.063 | -0.045 | -0.036
3 | TPR (UniProt P12270) | -0.048 | 0.115 | 0.049 | 0.055 | -0.076 | 0.065 | -0.056 | -0.06 | 0.044 | 0.036 | -0.03 | 0.297 (active) | 0.013 | -0.083 | 0.017 | 0.008 | 0.349 (active) | -0.027 | 0.037 | 0.223
4 | TRIM28 (UniProt Q13263) | 0.015 | -0.017 | 0.046 | -0.031 | -0.087 | 0.003 | 0.002 | -0.03 | -0.005 | 0.033 | -0.001 | 0.046 | 0.048 | -0.068 | 0.027 | -0.033 | 0.13 | 0.039 | -0.036 | -0.007
5 | UBAP2L isoform 1 (UniProt Q14157) | 0.016 | -0.014 | 0.011 | 0.059 | -0.05 | 0.213 | 0.074 | 0.103 | -0.248 | -0.114 | -0.034 | 0.077 | 0.009 | -0.008 | 0.022 | -0.007 | -0.062 | -0.056 | 0.034 | -0.026
6 | XPNPEP1 isoform 3 (UniProt Q9NQW7) | 0.006 | -0.121 | 0.026 | -0.023 | 0.028 | -0.009 | 0.004 | 0.038 | 0.01 | 0.068 | 0.069 | -0.023 | 0.098 | -0.076 | 0.036 | -0.053 | -0.023 | 0.007 | 0.028 | -0.015
7 | WDR61 (UniProt Q9GZS3) | -0.121 | -0.031 | 0.008 | -0.05 | -0.082 | 0.14 | -0.035 | 0.065 | -0.104 | 0.042 | 0.043 | -0.044 | 0.071 | -0.056 | 0.059 | -0.099 | -0.072 | -0.017 | -0.004 | -0.028
8 | TMEM63B (UniProt Q5T3F8) | -0.125 | -0.089 | -0.018 | 0.011 | -0.037 | -0.028 | -0.03 | -0.028 | 0.032 | 0.003 | -0.127 | 0.045 | -0.042 | -0.014 | -0.085 | -0.028 | -0.007 | 0.015 | -0.047 | -0.312 (active)
9 | WRB (UniProt O00258) | -0.036 | -0.041 | -0.019 | -0.032 | -0.031 | -0.066 | 0.012 | 0.051 | 0.03 | 0.094 | -0.031 | 0.057 | 0.036 | -0.028 | -0.094 | -0.053 | -0.016 | 0.067 | 0.015 | 0.029
10 | WDR18 (UniProt Q9BV38) | -0.04 | 0.02 | -0.024 | 0.039 | -0.041 | 0.056 | 0.024 | 0.035 | 0.005 | -0.004 | -0.023 | -0.008 | -0.022 | -0.102 | -0.012 | -0.021 | 0.022 | -0.009 | 0.026 | 0.027
11 | USP48 isoform 8 (UniProt Q86UV5) | 0.155 | -0.075 | 0.089 | -0.03 | 0.12 | -0.267 | 0.093 | -0.018 | 0.002 | 0.016 | 0.03 | -0.036 | 0.066 | -0.133 | 0.088 | -0.197 | 0.334 | 0.212 | -0.1 | -0.07
12 | TNFRSF8 (UniProt P28908) | 0.019 | 0.11 | -0.019 | 0.04 | -0.011 | 0.074 | 0.067 | 0 | 0.003 | 0.047 | 0.051 | 0.15 | 0.009 | -0.073 | 0.027 | 0.012 | -0.05 | -0.063 | -0.011 | 0.029
